From PubChem BioAssay (Tox21)
Records with an inconclusive call do not appear. The source made the active and inactive calls. Unless noted, calls come from the whole dose curve.

Key:
[1] = Nuclear factor erythroid 2-related factor 2/antioxidant responsive element (Nrf2/ARE) small molecule agonists: qHTS cell viability counter screen in human keratinocytes (AID 1919968; active = well fitted curve in the direction sought with a large enough effect in the repeat runs; an effect the other way counts as inactive or inconclusive; note: nearly all actives have a fitted effect of over 55% in size)
How it was run: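 Measured as CellTiter-Fluor fluorescence, this readout tracks cytotoxicity in the same wells as the ARE-luciferase screen. HaCaT reporter cells (1,500/well) received compounds after a 5 h pre-incubation and were exposed for 23 h.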

[2] = Nuclear factor erythroid 2-related factor 2/antioxidant responsive element (Nrf2/ARE) small molecule agonists: luciferase reporter gene qHTS assay in human keratinocytes (AID 1919969); note: nearly all actives have a fitted effect of over 35% in size
[3] = target: Gonadotropin-releasing hormone receptor (Homo sapiens) (UniProt P30968); experiment: Human gonadotropin-releasing hormone receptor (GnRHR) small molecule agonists, calcium flux assay in GnRHR-HEK293 cells (AID 1920063); note: nearly all actives have a fitted effect of over 35% in size
Sequence of Gonadotropin-releasing hormone receptor (Homo sapiens) (P30968 whole entry, looked up): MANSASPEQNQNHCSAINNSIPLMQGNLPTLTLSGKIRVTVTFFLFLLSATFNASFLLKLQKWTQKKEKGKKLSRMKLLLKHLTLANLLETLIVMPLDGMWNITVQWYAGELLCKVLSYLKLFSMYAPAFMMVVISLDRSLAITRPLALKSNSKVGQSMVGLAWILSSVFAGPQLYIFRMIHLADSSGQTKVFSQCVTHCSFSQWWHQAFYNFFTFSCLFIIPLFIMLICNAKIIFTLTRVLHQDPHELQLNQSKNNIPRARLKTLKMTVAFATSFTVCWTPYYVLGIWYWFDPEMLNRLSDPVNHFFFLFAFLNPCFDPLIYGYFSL
How it was run: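 Fluorescence kinetics (480 nm excitation, 540 nm emission; 3 min, 1 s steps) report calcium mobilisation in human GnRHR-HEK293 cells in agonist mode. Dye incubation: 1 h, 37 C.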

[4] = target: KiSS-1 receptor (Homo sapiens) (UniProt Q969F8); experiment: Human kisspeptin (KISS1R) small molecule agonists, calcium flux assay in KISS1R-HEK293 cells (AID 1920064; active = well fitted curve in the direction sought with a large enough effect in the repeat runs; an effect the other way counts as inactive or inconclusive)
Sequence of KiSS-1 receptor (Homo sapiens) (Q969F8 whole entry, looked up): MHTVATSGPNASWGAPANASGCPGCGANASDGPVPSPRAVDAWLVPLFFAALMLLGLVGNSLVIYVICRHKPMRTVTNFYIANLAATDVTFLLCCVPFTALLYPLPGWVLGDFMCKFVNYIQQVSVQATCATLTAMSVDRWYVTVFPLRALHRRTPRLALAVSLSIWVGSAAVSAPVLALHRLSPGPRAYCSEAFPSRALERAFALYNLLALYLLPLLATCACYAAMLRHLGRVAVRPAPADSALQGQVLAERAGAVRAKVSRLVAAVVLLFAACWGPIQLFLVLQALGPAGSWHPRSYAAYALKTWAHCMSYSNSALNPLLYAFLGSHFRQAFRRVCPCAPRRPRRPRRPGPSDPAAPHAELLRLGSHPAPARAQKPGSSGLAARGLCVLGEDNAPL
How it was run: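 Measures KISS1R agonism through calcium-sensitive dye fluorescence in stably transfected HEK293 cells, read for 3 min after pin-tool compound delivery; 15-point titrations in triplicate.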

[5] = G protein-coupled receptor (GPCR) small molecule agonists, calcium flux assay: HEK293 wild type cell line counter screen (AID 1920065)
How it was run: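 Readout: fluorescence at 480 nm excitation/540 nm emission, sampled at 1 s intervals for 3 min. Cells had been cultured 18 h, then dye-loaded 1 h at 37 C before compound or ATP addition.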

[6] = p53 small molecule agonists, cell-based qHTS assay with human liver microsomes (AID 1963577)
How it was run: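 p53RE-bla reporter cells were pre-incubated 5 h at 37 C, then treated with compounds plus human liver microsomes (0.5 mg/mL final) and NADPH (0.5 mg/mL final) for 16 h at 37 C. Beta-lactamase activity was read by LiveBLAzer fluorescence after 2 h at room temperature.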

[7] = p53 small molecule agonists, cell-based qHTS assay with rat liver microsomes (AID 1963578)
How it was run: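 p53RE-bla cells were exposed to compounds together with rat liver microsomes (0.5 mg/mL final) and NADPH (0.5 mg/mL final) for 16 h at 37 C, then read by LiveBLAzer beta-lactamase fluorescence after 2 h at room temperature.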

[8] = p53 small molecule agonists, cell-based qHTS assay with human liver microsomes: qHTS cell viability counter screen (AID 1963579); note: nearly all actives have a fitted effect of over 45% in size
How it was run: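 p53RE-bla cells (4,000/well) were pre-incubated 5 h at 37 C, then given compounds in DMSO plus human liver microsomes (0.5 mg/mL final) and NADPH (0.5 mg/mL final) for 16 h at 37 C. Viability was read by CellTiter-Glo luminescence.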

[9] = p53 small molecule agonists, cell-based qHTS assay with rat liver microsomes: qHTS cell viability counter screen (AID 1963580); note: nearly all actives have a fitted effect of over 45% in size
How it was run: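 Viability is assessed in parallel with the p53 reporter read: HCT-116 p53RE-bla cells receive compounds plus rat microsomes and NADPH (0.5 mg/mL final apiece), incubate 16 h at 37 C, and then CellTiter-Glo luminescence is recorded.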

[10] = p53 small molecule agonists, cell-based qHTS assay: qHTS cell viability counter screen (AID 1963581); note: nearly all actives have a fitted effect of over 45% in size
How it was run: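 In the same plates used for the p53 bla reporter, HCT-116 cells given compounds for 16 h at 37 C received CellTiter-Glo; luminescence was recorded 30 min later at room temperature.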

[11] = p53 small molecule agonists, cell-based qHTS assay (AID 1963582; active = well fitted activation curve with a large enough effect in the signal ratio in the repeat runs, not every such curve was filed as active; the % refers to the signal ratio)
How it was run: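 Compounds are pin-transferred in DMSO onto p53RE-bla cells and incubated 16 h at 37 C. The B/G FRET beta-lactamase substrate is then applied for 2 h at RT and fluorescence recorded.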

[12] = target: 5-hydroxytryptamine receptor 2A (Homo sapiens) (UniProt P28223); experiment: 5-hydroxytryptamine receptor 2A (HTR2A) small molecule antagonists, cell-based qHTS assay (AID 1963586); note: nearly all actives have a fitted effect of over 45% in size
Sequence of 5-hydroxytryptamine receptor 2A (Homo sapiens) (P28223 whole entry, looked up): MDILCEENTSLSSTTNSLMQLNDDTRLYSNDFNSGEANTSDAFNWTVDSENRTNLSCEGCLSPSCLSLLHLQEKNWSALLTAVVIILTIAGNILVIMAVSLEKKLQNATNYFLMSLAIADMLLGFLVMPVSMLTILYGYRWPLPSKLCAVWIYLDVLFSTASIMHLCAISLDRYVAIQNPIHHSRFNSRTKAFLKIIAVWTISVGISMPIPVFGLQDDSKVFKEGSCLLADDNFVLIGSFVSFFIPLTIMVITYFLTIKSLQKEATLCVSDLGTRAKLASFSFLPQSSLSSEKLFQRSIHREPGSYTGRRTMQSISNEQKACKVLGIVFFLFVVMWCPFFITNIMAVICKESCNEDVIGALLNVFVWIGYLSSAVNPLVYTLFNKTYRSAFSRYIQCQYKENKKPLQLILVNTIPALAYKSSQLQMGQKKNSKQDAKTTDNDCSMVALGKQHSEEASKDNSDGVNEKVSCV
How it was run: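 Antagonist-mode intracellular calcium assay: DOI (4 nM) added after 5 min compound pre-incubation at room temperature to dye-loaded HTR2A-CHO cells. Fluorescence followed for 3 min, sampled every second.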

[13] = target: 5-hydroxytryptamine receptor 2A (Homo sapiens) (UniProt P28223); experiment: 5-hydroxytryptamine receptor 2A (HTR2A) small molecule agonists, cell-based qHTS assay (AID 1963587); note: nearly all actives have a fitted effect of over 30% in size
How it was run: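 CHO cells stably expressing human HTR2A, plated 18 h, loaded with calcium dye 1 h at 37 C. Agonist mode: compounds added and intracellular calcium fluorescence recorded kinetically for 2 min at 1 sec intervals.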

[14] = target: Muscarinic acetylcholine receptor M1 (Homo sapiens) (UniProt P11229); experiment: Cholinergic receptor muscarinic 1 (CHRM1) small molecule antagonists, cell-based qHTS assay (AID 1963588); note: nearly all actives have a fitted effect of over 40% in size
Sequence of Muscarinic acetylcholine receptor M1 (Homo sapiens) (P11229 whole entry, looked up): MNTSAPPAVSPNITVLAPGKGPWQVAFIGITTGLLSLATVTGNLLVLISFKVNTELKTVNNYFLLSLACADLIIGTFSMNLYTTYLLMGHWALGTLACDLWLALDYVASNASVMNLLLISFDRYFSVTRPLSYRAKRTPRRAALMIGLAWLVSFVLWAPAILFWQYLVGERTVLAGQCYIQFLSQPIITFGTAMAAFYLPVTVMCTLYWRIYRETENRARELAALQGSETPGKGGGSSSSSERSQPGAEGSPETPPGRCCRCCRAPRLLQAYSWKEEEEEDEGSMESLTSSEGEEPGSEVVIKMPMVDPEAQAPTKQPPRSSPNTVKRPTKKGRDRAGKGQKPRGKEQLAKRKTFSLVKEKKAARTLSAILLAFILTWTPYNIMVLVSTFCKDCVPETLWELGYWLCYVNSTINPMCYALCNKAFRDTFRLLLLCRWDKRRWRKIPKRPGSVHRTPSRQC
How it was run: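 CHRM1-CHO calcium-flux assay, antagonist mode. Cells were seeded 18 h, dye-loaded 1 h at 37 C and given compound for 5 min at RT, then acetylcholine was added at 50nM. FDSS fluorescence was read 3 min; 15 concentrations, three runs.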

[15] = target: Muscarinic acetylcholine receptor M1 (Homo sapiens) (UniProt P11229); experiment: Cholinergic receptor muscarinic 1 (CHRM1) small molecule agonists, cell-based qHTS assay (AID 1963589); note: nearly all actives have a fitted effect of over 35% in size
How it was run: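 Each compound was tested at 15 concentrations across three independent runs on dye-loaded CHO cells stably expressing human CHRM1, reading intracellular calcium fluorescence kinetically at 1 sec intervals.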

[16] = cAMP Responsive Elements (CRE) small molecule agonists, cell-based qHTS assay (AID 1963590)
How it was run: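 Cell line: CRE-bla HEK 293T; medium DMEM/10% dialyzed FBS/0.1 mM NEAA/1 mM pyruvate/25 mM HEPES; 3 h compound exposure; beta-lactamase FRET readout after 2 h substrate loading at RT.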

[17] = cAMP Responsive Elements (CRE) small molecule antagonists, cell-based qHTS assay (AID 1963591; active = well fitted inhibition curve with a large enough effect in the signal ratio in the repeat runs, not every such curve was filed as active; the % refers to the signal ratio)
How it was run: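 Inhibition of NKH477-driven (0.25 uM final) CRE-beta-lactamase signal in HEK293T cells, 3 h compound exposure at 37 °C, detected by FRET substrate fluorescence.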

[18] = target: Beta-2 adrenergic receptor (Homo sapiens) (UniProt P07550); experiment: Adrenergic beta2 receptor (ADRB2) small molecule antagonists, cell-based qHTS assay (AID 1963592); note: series mostly up to about 92 µM; nearly all actives have a fitted effect of over 50% in size
Sequence of Beta-2 adrenergic receptor (Homo sapiens) (P07550 whole entry, looked up): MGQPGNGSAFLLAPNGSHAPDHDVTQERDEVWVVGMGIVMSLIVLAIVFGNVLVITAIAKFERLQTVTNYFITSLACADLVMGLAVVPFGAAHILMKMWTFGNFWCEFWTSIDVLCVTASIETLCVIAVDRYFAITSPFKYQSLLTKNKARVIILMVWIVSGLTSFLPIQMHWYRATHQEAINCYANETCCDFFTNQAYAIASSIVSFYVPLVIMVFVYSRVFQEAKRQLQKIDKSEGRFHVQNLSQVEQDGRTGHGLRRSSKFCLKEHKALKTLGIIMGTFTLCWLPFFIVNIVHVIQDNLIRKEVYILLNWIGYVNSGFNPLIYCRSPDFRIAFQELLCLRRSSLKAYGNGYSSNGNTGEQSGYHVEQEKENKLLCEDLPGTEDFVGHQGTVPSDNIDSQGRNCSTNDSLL
How it was run: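 Cells (CHO, stable ADRB2 overexpression) incubated 18-20hr at 37C; compounds added from DMSO; agonist mix (1nM isoproterenol, 100uM IBMX, 25uM Ro-20-1724) added; 0.5hr RT; d2-cAMP and anti-cAMP-cryptate added; 1hr RT; 665/615 nm read.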

[19] = target: D(2) dopamine receptor (Homo sapiens) (UniProt P14416); experiment: Dopamine D2 receptor (DRD2) small molecule agonists, cell-based qHTS assay (AID 1963594); note: nearly all actives have a fitted effect of over 35% in size
Sequence of D(2) dopamine receptor (Homo sapiens) (P14416 whole entry, looked up): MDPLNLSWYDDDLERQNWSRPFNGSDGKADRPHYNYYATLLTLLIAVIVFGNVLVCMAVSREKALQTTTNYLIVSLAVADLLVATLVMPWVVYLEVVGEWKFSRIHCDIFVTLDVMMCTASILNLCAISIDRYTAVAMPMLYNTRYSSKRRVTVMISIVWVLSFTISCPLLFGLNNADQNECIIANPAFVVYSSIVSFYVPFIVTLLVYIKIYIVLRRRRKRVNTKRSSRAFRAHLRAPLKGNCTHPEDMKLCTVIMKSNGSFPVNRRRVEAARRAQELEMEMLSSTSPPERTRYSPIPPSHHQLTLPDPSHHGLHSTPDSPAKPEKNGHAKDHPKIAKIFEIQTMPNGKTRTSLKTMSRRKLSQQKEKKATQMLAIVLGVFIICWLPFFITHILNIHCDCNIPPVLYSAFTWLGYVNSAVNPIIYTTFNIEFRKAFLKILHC
How it was run: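 HEK293 cells stably expressing human DRD2, pre-treated with PDE inhibitor Ro20-1724 (0.1 mM final) and compound 10 min at room temperature, then stimulated with NKH477 (200nM […]) for 30 min. cAMP read by HTRF (665/620 nm).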

[20] = target: D(2) dopamine receptor (Homo sapiens) (UniProt P14416); experiment: Dopamine D2 receptor (DRD2) small molecule antagonists, cell-based qHTS assay (AID 1963595; active = well fitted inhibition curve with a large enough effect in the signal ratio in the repeat runs, with a control signal flat; the % refers to the signal ratio)
How it was run: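 HEK293 cells stably expressing DRD2 were preincubated with 0.1 mM Ro20-1724, then with compound for 10 min at room temperature. Cells were stimulated with 200 nM NKH477 plus 12 nM quinpirole for 30 min, and cAMP was read by HTRF.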

Measured: Potency

NCCCN1CCN(CCCN)CC1
not listed: [20]
inactive: all other assays above

CC(CC=O)CC(C)(C)C (configuration not stated)
inactive: all assays above

O=Cc1ccc(F)cc1
not listed: [19]
inactive: all other assays above

NCc1ccc(S(N)(=O)=O)cc1
inactive: all assays above

CCOC(=O)C(C)C(C)=O (configuration not stated)
inactive: all assays above

CN1[C@@H]2CC[C@H]1CC(NC(=O)n1c(=O)[nH]c3ccccc31)C2 (some centres not stated)
not listed: [19]
inactive: all other assays above

COc1cccc(OC)c1C(=O)O
inactive: all assays above
